A short description of assay [1]: Her2 expression decrease, cell viability multiplex – SKBR3 breast tumor cells, AlphaScreen, ATP viability, primary screen (AID 461;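 active = Her2 level under about 52% in both replicate screens, with viability over 70% of control, limit read from the data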;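 as to Her2 level: lower value means less Her2 protein in the cells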;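 as to viability: percent of carrier control wells set as 100% viability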). The note with it: SKBR3 Her2 protein level, 18-24 h, measured here: SKBR3 viability, ATP luminescence, at 10 µM. On the technique in general: Bead proximity is the source of the signal in Alpha formats.
Assay [2] concerns the target Receptor tyrosine-protein kinase erbB-2 (Homo sapiens) (UniProt P04626). The assay is described as above. Conditions: 18-24 h, at 10 µM, stronger effect = lower value.
Assay [3] can be described thus: reduced viability of SK-BR-3 breast cancer cells – cell-based, 24 h, human, pilot screen (AID 572;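 active = viability at or below 10% of carrier control in both of two separate runs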;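 also: compound exposure lasted between 18 and 24 h rather than exactly 24 h; 100% = carrier-treated control wells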). Conditions: SK-BR-3 viability, CellTiter-Glo luminescence, at 10 µM, stronger effect = lower value. A general note: In ATP-based viability assays light output follows the ATP content of the culture.
The nature of assay [4]: HUVEC growth inhibition – cell-based, human, primary screen (AID 575;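 active = viability at or below 30% in both replicate assays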;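 also: 100% = median of untreated cell wells with 0.1% DMSO on each plate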). Conditions: HUVEC proliferation, CellTiter-Glo luminescence, 72 h; at 10 µM; stronger effect = lower value.
A short description of assay [5]: H69AR cell proliferation blockers – human, duplicate replicates, primary screen (AID 580;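 active = viability at or under a set limit in both replicates, limit being median viability minus 3 SD, cut at about 48% in these data, passing the limit was not always enough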;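 also: 100% = mean luminescence of untreated wells and 0% = no signal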). The note with it: H69AR lung tumor cells viability, ATP luminescence, 72 h; at 10 µM; stronger effect = lower value.
A short description of assay [6]: MRP1 drug-resistance reversers in H69AR cells – cell-based, doxorubicin co-treatment, pilot screen (AID 601;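 active = viability loss from added drug above about 55%, and viability with drug at most 40%, in both replicates, limit read from the data, passing the limit was not always enough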). Conditions: CellTiter-Glo, 72 h, at 10 µM; for differential viability (reversal): stronger effect = higher value.
Assay [7] can be described thus: yeast transport mutant growth inhibition pilot in 384-well plates, post-Golgi transport modulator project (AID 636; in the data active = inhibition above about 31%). Conditions: absorbance 615 nm, about 18 h, stronger effect = higher value.
Assay [8] in a line: growth suppression of yeast trafficking mutant, preliminary HTS, modulators of trafficking downstream of Golgi apparatus project, 1536-format plate, OD 615 nm (AID 637; in the data active = inhibition above about 30%). The note with it: yeast transport mutant growth, absorbance 615 nm, 18 h; stronger effect = higher value.
Assay [9] can be described thus: S. cerevisiae growth inhibition in permissive medium (OD615), pilot counter-assay for S. cerevisiae lifespan shortening project, permissive growth control (AID 705). The note with it: OD615, 24 h, at 10 µM, stronger effect = higher value.
Assay [10] in a line: S. cerevisiae growth inhibition in restrictive medium, OD615, pilot screen, restrictive growth control, yeast lifespan reduction project (AID 706;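 active = growth inhibition above a set limit, 3 SD over mean compound inhibition, in both replicates, cut at about 43% in these data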;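 also: modified DeaD lifespan yeast strain shifted to restrictive glucose medium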). The note with it: OD615, 48 h, at 10 µM, stronger effect = higher value.
The nature of assay [11]: doxorubicin toxicity protection in MRP-1 cells – H69AR cells, CellTiter-Glo, duplicate, MRP-1 activator project, pilot screen (AID 807;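 active = viability increase at or above a cutoff of the median across tested compounds plus 3 SD, cut at about 8.5% in these data, passing the limit was not always enough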;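 also: compound pretreatment 18-22 h then 72 h combined with doxorubicin; 0% = doxorubicin alone and 100% = vehicle without doxorubicin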). Conditions: H69AR viability with doxorubicin, CellTiter-Glo luminescence; at 10 µM; stronger effect = higher value.
Assay [12] can be described thus: viability of HCT116 without oncogenic beta-catenin – human colon tumor cells, pilot screen (AID 823;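 active = cell viability at or below a set limit in both duplicate runs, the limit being the all-compound median minus 4 SD, cut at about 23% in these data, passing the limit was not always enough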;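 also: 0% = wells killed by 20 µM Hyamine and 100% = untreated DMSO cell wells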). The note with it: HCT116 beta-catenin knockout viability, CellTiter-Glo, 60 h; at 10 µM; stronger effect = lower value.
Assay [13] can be described thus: viability of PTEN-null HCT116 cells – cell-based, HCT116 clonal line, CellTiter-Glo, pilot screen (AID 824;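 active = viability at or below 27.92% in each of two runs, the all-compound median minus 4 SD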;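 also: 0% = 20 µM Hyamine control and 100% = vehicle cell control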). The note with it: HCT116 PTEN-deleted viability, 60 h, at 10 µM, stronger effect = lower value.
A short description of assay [14]: RAM pathway blockade in budding yeast – dse1pr::URA3 reporter, 5-FOA selection, pilot screen (AID 869;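 active = inhibition over a set limit, the all-compound mean plus 3 SD, in both replicate runs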;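 also: 0% = DMSO wells with no growth and 100% = 10 µM 1-NA-PP1 with full growth; RAM network block rescues cells from 5-FOA so hits raise OD615 growth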). The note with it: S. cerevisiae dse1pr::URA3 5-FOA growth, OD615, 2 d; at 10 µM; stronger effect = higher value; strain carries analog-sensitive mutant Cbk1 kinase.
A short description of assay [15]: RAM signaling pathway blockade in yeast – S. cerevisiae, Pdr1DBD-CYC8 efflux-inhibited sensitized strain, primary screen (AID 1298;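 active = RAM network inhibition above 8.4% in each of two replicates, 3 SD over the compound average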;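 also: 0% = DMSO untreated cells without growth and 100% = 10 µM 1-NA-PP1 full growth; higher means more yeast growth rescued from 5-FOA killing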). Conditions: S. cerevisiae cbk1-as DSE1-URA3 strain, 5-FOA growth OD615, 2 d; at 50 µM; stronger effect = higher value.
The mark [16] stands for this setting: H69AR cells + 2 uM doxorubicin, measured here: viability with 2 uM doxorubicin, stronger effect = lower value.
Setting [17] is: H69AR cells, compound alone cytotoxicity.

Records with an inconclusive call do not appear. Calls of active or inactive are those of the source.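 The calls were made as follows, unless noted: active = growth inhibition above 25% in both replicates, a cutoff set 3 SD above the mean; inconclusive = above 25% in only one replicate; inactive = the rest.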

Chain of Receptor tyrosine-protein kinase erbB-2 (Homo sapiens) (P04626 whole entry, looked up): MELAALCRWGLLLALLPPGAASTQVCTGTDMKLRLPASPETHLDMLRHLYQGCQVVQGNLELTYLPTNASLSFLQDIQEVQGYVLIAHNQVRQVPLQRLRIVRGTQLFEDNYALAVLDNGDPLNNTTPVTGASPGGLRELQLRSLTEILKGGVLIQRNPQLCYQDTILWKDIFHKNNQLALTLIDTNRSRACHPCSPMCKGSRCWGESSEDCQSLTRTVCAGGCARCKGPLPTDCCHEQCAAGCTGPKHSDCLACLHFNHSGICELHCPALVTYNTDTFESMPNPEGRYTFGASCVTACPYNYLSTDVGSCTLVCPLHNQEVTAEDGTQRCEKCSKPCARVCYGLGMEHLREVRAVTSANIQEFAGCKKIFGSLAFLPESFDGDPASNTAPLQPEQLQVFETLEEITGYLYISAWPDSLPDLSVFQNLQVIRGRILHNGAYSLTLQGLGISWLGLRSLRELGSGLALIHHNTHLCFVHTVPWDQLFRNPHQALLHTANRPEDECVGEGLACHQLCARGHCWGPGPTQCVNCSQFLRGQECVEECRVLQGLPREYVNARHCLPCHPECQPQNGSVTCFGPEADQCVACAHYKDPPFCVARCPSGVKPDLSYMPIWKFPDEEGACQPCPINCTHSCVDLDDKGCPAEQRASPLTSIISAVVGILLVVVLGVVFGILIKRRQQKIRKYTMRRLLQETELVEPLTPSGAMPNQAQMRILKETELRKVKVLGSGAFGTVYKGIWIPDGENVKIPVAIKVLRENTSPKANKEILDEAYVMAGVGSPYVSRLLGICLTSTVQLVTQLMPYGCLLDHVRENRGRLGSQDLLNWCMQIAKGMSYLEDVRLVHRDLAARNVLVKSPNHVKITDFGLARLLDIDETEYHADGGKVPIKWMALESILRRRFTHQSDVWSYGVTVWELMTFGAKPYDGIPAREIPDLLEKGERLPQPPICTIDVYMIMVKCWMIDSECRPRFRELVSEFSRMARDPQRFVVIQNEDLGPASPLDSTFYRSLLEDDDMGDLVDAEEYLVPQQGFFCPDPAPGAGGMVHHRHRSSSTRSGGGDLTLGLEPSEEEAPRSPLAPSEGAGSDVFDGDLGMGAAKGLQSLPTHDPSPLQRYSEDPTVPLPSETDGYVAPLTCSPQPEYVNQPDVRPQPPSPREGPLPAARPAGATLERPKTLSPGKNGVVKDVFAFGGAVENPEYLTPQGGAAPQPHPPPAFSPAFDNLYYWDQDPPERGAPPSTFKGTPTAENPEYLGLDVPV

For the compound `Cc1cc(NC(=O)COc2cccc(C)c2C)no1`, the viability (usually a read-out of living cells in per cent, often relative to untreated cells) in assay [1] is 96%; in [3] it was 96% (inactive); in assay [4], 94.2% (inactive); in assay [5], 108% (inactive); in [6] (setting [16]), 92.5%; in [6] (setting [17]) it was 108%. Further, the figures for the viability in [12] and in [13] were 102% (inactive) and 105% (inactive), respectively. For the same compound, the Her2 level in assay [2] is 102% (inactive). Also, the differential viability (reversal) in [6] (H69AR cells + 2 uM doxorubicin) was 15.6% (inactive). In addition, the inhibition (commonly the relative decrease from the control value, in per cent) in assay [7] was -0.53% (inactive); in assay [8], -4.26% (inactive); in assay [14], 2.08% (inactive). The growth inhibition was -0.27% (inactive) in assay [9] and 6.53% (inactive) in assay [10]. The viability increase in assay [11] is 3.52% (inactive). Further, in assay [15], the RAM network inhibition is 2.68% (inactive).

Turning to `COc1ccc(OC)c(C(C)NC=O)c1` (stereo unspecified), the viability in [1] is 89%; in [3], 89% (inactive); in assay [4] it was 102% (inactive); in [5], 99.5% (inactive); in [6] (setting [16]), 99.2%; in [6] (setting [17]), 99.5%. The viability is 95.2% (inactive) in [12] and 105% (inactive) in [13]. Also, in [2], the Her2 level is 90.5% (inactive). Further, the differential viability (reversal) in assay [6] (H69AR cells + 2 uM doxorubicin) is 0.26% (inactive). For the same compound, the inhibition in [7] was -6.89% (inactive); in [8], -2.3% (inactive); in [14] it was 1.43% (inactive). Besides, the growth inhibition in [9] was -9.25% (inactive); in [10], -7.95% (inactive). The viability increase in [11] is -0.64% (inactive). Besides, the RAM network inhibition in [15] is -0.21% (inactive).

With `NC(=O)C1CCN(C(=O)c2cc3n(n2)C(C(F)(F)F)CC(c2ccco2)N3)CC1` (stereo unspecified), the viability was 84% in [1]; 84% (inactive) in assay [3]; 104% (inactive) in assay [4]; 85% (inactive) in assay [5]; 85.8% in assay [6] (setting [16]); 85% in assay [6] (setting [17]). Further, the viability was 97% (inactive) in [12] and 97.4% (inactive) in assay [13]. For the same compound, the Her2 level in assay [2] was 99.5% (inactive). Moreover, in assay [6] (H69AR cells + 2 uM doxorubicin), the differential viability (reversal) was -0.83% (inactive). In addition, the figures for the inhibition in [7], in assay [8] and in [14] were -0.93% (inactive), -4.67% (inactive) and 2.2% (inactive), respectively. The growth inhibition is -7% (inactive) in assay [9] and -1.27% (inactive) in assay [10]. In addition, the viability increase in [11] was -1.57% (inactive). In assay [15], the RAM network inhibition is 0.98% (inactive).

Turning to `CCOC(=O)C1=C(C)Nc2nnnn2C1c1ccc(OC)c(Br)c1` (stereo unspecified), the viability in [1] is 106%; in assay [3], 106% (inactive); in assay [4] it was 87.7% (inactive); in assay [5], 93.3% (inactive); in [6] (setting [16]), 97.8%; in assay [6] (setting [17]) it was 93.3%. For the same compound, the viability in assay [12] was 92% (inactive); in assay [13], 90.7% (inactive). Further, in [2], the Her2 level was 106% (inactive). Moreover, in [6] (H69AR cells + 2 uM doxorubicin), the differential viability (reversal) was -4.47% (inactive). Also, the inhibition in [7] was 5.07% (inactive); in [8], 14.8% (inactive); in assay [14], 3.05% (inactive). The values for the growth inhibition in assay [9] and in assay [10] were -8.85% (inactive) and 2.52% (inactive), respectively. For the same compound, the viability increase in assay [11] is -2.62% (inactive). For the same compound, in assay [15], the RAM network inhibition was 0.79% (inactive).

For `COc1ccccc1-n1c(=O)[nH]c2c(C(N)=O)nc(-c3cccnc3)nc21`, the viability in assay [1] is 82.5%; in [3], 82.5% (inactive); in [4] it was 73.7% (inactive); in [5], 69.9% (inactive); in [6] (setting [16]), 75.6%; in assay [6] (setting [17]), 69.9%. In addition, the results for the viability in assay [12] and in assay [13] were 72.9% (inactive) and 67.7% (inactive), respectively. The Her2 level in [2] is 88.5% (inactive). The differential viability (reversal) in assay [6] (H69AR cells + 2 uM doxorubicin) was -5.7% (inactive). Further, the values for the inhibition in [7], in assay [8] and in [14] were -3.2% (inactive), -3.93% (inactive) and 2.47% (inactive), respectively. In addition, the results for the growth inhibition in assay [9] and in [10] were -7.79% (inactive) and -16.8% (inactive), respectively. The viability increase in assay [11] is -7.14% (inactive). The RAM network inhibition in assay [15] is 4.37% (inactive).

With `CCCCNC(=O)Cn1c(=O)n(C)c2ccccc21`, the viability in assay [1] is 105%; in assay [3], 105% (inactive); in [4] it was 84.4% (inactive); in assay [5] it was 88.5% (inactive); in assay [6] (setting [16]) it was 91.2%; in [6] (setting [17]), 88.5%. For the same compound, the figures for the viability in assay [12] and in assay [13] were 106% (inactive) and 101% (inactive), respectively. Moreover, in [2], the Her2 level is 96.5% (inactive). In addition, the differential viability (reversal) in [6] (H69AR cells + 2 uM doxorubicin) was -2.7% (inactive). Also, the inhibition in [7] was -5.07% (inactive); in [8], -2% (inactive); in assay [14] it was 1.49% (inactive). In addition, the growth inhibition in assay [9] is -9.7% (inactive); in assay [10], -4.06% (inactive). The viability increase in assay [11] was -0.03% (inactive). Besides, in [15], the RAM network inhibition is -1.79% (inactive).

For `COc1ccccc1N1CCN(c2cc(=O)n(Cc3ccc(F)cc3)c(=O)[nH]2)CC1`, the viability in assay [1] is 99%; in [3], 99% (inactive); in assay [4], 44.1% (inactive); in [5] it was 12.1% (active); in [6] (setting [16]), 50.1%; in assay [6] (setting [17]), 12.1%. For the same compound, the viability in assay [12] is 33.6% (inactive). The Her2 level in assay [2] was 68.5% (inactive). Moreover, the differential viability (reversal) in [6] (H69AR cells + 2 uM doxorubicin) is -38% (inactive). Also, the figures for the inhibition in assay [7], in assay [8] and in assay [14] were 0% (inactive), 9.17% (inactive) and 1.02% (inactive), respectively. Further, the growth inhibition was -0.995% (inactive) in assay [9] and 0.535% (inactive) in assay [10]. The viability increase in [11] was -5.11% (inactive). Moreover, the RAM network inhibition in assay [15] is 2.69% (inactive).

As to `COc1cccc(N(C(C)=O)c2nc(C)cc(C)c2C#N)c1`, the viability was 102% in assay [1]; 102% (inactive) in [3]; 96.1% (inactive) in [4]; 104% (inactive) in [5]; 95.3% in [6] (setting [16]); 104% in [6] (setting [17]). Further, the viability in [12] is 109% (inactive). Moreover, in assay [2], the Her2 level was 87% (inactive). The differential viability (reversal) in [6] (H69AR cells + 2 uM doxorubicin) was 8.34% (inactive). Moreover, the inhibition in assay [7] was -7.26% (inactive); in [8], -1.59% (inactive); in assay [14], 1.36% (inactive). The growth inhibition in assay [9] was -15.4% (inactive); in assay [10], 9.36% (inactive). The viability increase in assay [11] is -0.35% (inactive). Besides, the RAM network inhibition in assay [15] was 2.39% (inactive).

In the case of `COCc1nnc(NC(=O)c2ccc(S(=O)(=O)N(C)c3ccccc3)cc2)o1`, the viability in assay [1] is 85%; in [3] it was 85% (inactive); in [4], 66.6% (inactive); in assay [5], 43.7% (active); in assay [6] (setting [16]), 62.2%; in assay [6] (setting [17]), 43.7%. Also, in assay [12], the viability was 29.7% (inactive). Also, the Her2 level in [2] was 107% (inactive). For the same compound, the differential viability (reversal) in assay [6] (H69AR cells + 2 uM doxorubicin) is -18.5% (inactive). The inhibition in assay [7] was -3.87% (inactive); in assay [8], -2.17% (inactive); in assay [14], 0.19% (inactive). Further, the values for the growth inhibition in assay [9] and in [10] were 3.04% (inactive) and 9.5% (inactive), respectively. For the same compound, in assay [11], the viability increase is -5.06% (inactive). Besides, the RAM network inhibition in assay [15] was 4.65% (inactive).

Regarding `N#Cc1c2n(c(=O)[nH]c1=O)CCCCC2`, the viability in assay [1] is 112%; in assay [3], 112% (inactive); in assay [4], 96.2% (inactive); in [5] it was 103% (inactive); in assay [6] (setting [16]), 99.7%; in assay [6] (setting [17]), 103%. Besides, the viability in [12] is 99.5% (inactive). For the same compound, in assay [2], the Her2 level is 92% (inactive). In assay [6] (H69AR cells + 2 uM doxorubicin), the differential viability (reversal) is 3.5% (inactive). In addition, the inhibition in assay [7] was -2.6% (inactive); in assay [8], -7.46% (inactive); in assay [14] it was -0.04% (inactive). Also, the growth inhibition in assay [9] was -9.79% (inactive); in [10] it was 1.1% (inactive). The viability increase in [11] was 1.19% (inactive). The RAM network inhibition in assay [15] was 6.34% (inactive).

The values above are taken from PubChem BioAssay.
